Test results: PubChem BioAssay (Tox21)
Inconclusive results are not listed. Where a call stands in place of a potency, no number is given. Activity calls are given as the source filed them. Calls come from the whole dose curve; as a rule, active = well fitted cell-killing curve with a large enough effect in the repeat runs; inconclusive = weak or mixed curves; inactive = flat fitted curve, though single readings scatter.

experiment: qHTS RealTime-Glo MT Cell Viability Assay in HepG2 cells - 24 hour (AID 1224867); settings: RealTime-Glo luminescence; series mostly up to 76.8 µM; activity change, negative = cytotoxicity: at the top concentration; note: nearly all actives have a fitted effect of over 50% in size
Source text: U.S. Tox21 Program National Center for Advancing Translational Sciences [NCATS] NIH Chemical Genomics Center [NCGC] U.S. Environmental Protection Agency [EPA] National Institutes of Environmental Health Sciences [NIEHS] National Toxicology Program [NTP] U.S. Food and Drug Administration [FDA] Tox21 Assay Overview: Measure of cell viability is critical in the cell-base assay. Analysis of cell viability is necessary for the characterization of cell responses to cytotoxic drugs and environmental stress. A RealTime-Glo MT Cell Viability Assay to monitor cell viability in real time of continues cell culture during 40 hours of compound treatment was used to screen Tox21 10K library compounds in HepG2 cells. The RealTime-Glo MT Cell Viability Assay is a nonlytic, homogeneous, bioluminescent method to measure cell viability in real time using a simple, plate-based method. The assay involves adding NanoLuc luciferase and a cell-permeant prosubstrate to cells in culture. Viable cells reduce the proprietary prosubstrate to generate a substrate for NanoLuc luciferase. This substrate diffuses from cells into the surrounding culture medium, where it is rapidly used by the NanoLuc Enzyme to produce a luminescent signal. The signal correlates with the number of viable cells, making the assay well suited for cytotoxicity studies.
Tox21 Assay Protocol Summary: The mixture of HepG2 cell suspension and reagents were dispensed at 600cells/6 ul/well in 1536-well tissue culture treated black solid bottom plates using a Multidrop dispenser. After the assay plates were incubated at a 37 C/5% CO2 incubator for 5 hours, 23 nL of compounds dissolved in DMSO, positive and negative controls was transferred to the assay plate by a pintool work station. The plates were incubated at 37 C for 40 hours. The luminescence intensity were measured at 0h, 8h, 16h, 24h, 32h and 40h time points using ViewLux plate reader during compound treatment.

Row | SMILES | Potency | activity change, negative = cytotoxicity
1 | CCCCCCOC(=O)c1ccccc1C(=O)OCCCCCC | inactive | –
2 | C#C[C@]1(O)CC[C@H]2[C@@H]3CCC4=CC(=O)CC[C@]4(C)[C@H]3CC[C@@]21C | inactive | –
3 | Nc1ccc(-c2ccccc2)cc1 | inactive | –
4 | CCOC(=O)C(C)OC(=O)c1cc(Oc2ccc(C(F)(F)F)cc2Cl)ccc1[N+](=O)[O-] (stereo not given) | inactive | –
5 | CCOP(=S)(OCC)O/N=C(\C#N)c1ccccc1 | inactive | –
6 | COP(=S)(OC)Oc1ccc([N+](=O)[O-])cc1 | inactive | –
7 | OCC(O)CO | inactive | –
8 | COc1ccc(C(CN(C)C)C2(O)CCCCC2)cc1 (stereo not given) | – | -0.782% [at 35.3 µM] (inactive)
9 | Cc1ccc(OP(=O)(Oc2ccc(C)cc2)Oc2ccc(C)cc2)cc1 | inactive | –
10 | CN(C)c1ccc(C(=O)c2ccc(N(C)C)cc2)cc1 | – | -11.1% (inactive)
11 | N[C@@H](Cc1ccc(N(CCCl)CCCl)cc1)C(=O)O | inactive | –
12 | c1nc[nH]n1 | inactive | –
13 | C=CCN(CC=C)C(=O)C(Cl)Cl | inactive | –
14 | COc1ccc(C=O)cc1 | inactive | –
15 | Oc1cc(Cl)c(Cl)cc1Cl | inactive | –
16 | CCC(CC)Nc1c([N+](=O)[O-])cc(C)c(C)c1[N+](=O)[O-] | inactive | –
17 | CC(C)C(=O)OCC(C)(C)C(OC(=O)C(C)C)C(C)C (stereo not given) | inactive | –
18 | Oc1c(Cl)c(Cl)c(Cl)c(Cl)c1Cl | inactive | –
19 | CC(C)(C)c1ccccc1O | inactive | –
20 | C[C@]12CCC(=O)C(O)=C1CC[C@@H]1[C@@H]2CC[C@]2(C)C(=O)CC[C@@H]12 | inactive | –

Row | SMILES | Potency | activity change, negative = cytotoxicity
21 | NC(=S)Nc1ccccc1 | inactive | –
22 | Nc1c(Cl)cc([N+](=O)[O-])cc1Cl | inactive | –
23 | O=P(Oc1ccccc1)(Oc1ccccc1)Oc1ccccc1 | inactive | –
24 | Cc1c(COC(=O)[C@@H]2[C@H](/C=C(\Cl)C(F)(F)F)C2(C)C)cccc1-c1ccccc1 | inactive | –
25 | CCCCCCCCC(=O)NCc1ccc(O)c(OC)c1 | inactive | –
26 | CC(C)=CC1C(C(=O)OCc2coc(Cc3ccccc3)c2)C1(C)C (stereo not given) | inactive | –
27 | c1ccc(-c2cccc(-c3ccccc3)c2)cc1 | inactive | –
28 | CCN(CC)C(=O)SCc1ccc(Cl)cc1 | inactive | –
29 | Nc1cccnc1 | inactive | –
30 | CCCCCCCCOC(=O)c1ccccc1C(=O)OCCCCCCCC | inactive | –
31 | Brc1ccc(Oc2cc(Br)c(Br)cc2Br)c(Br)c1 | inactive | –
32 | N#CC(Br)Br | inactive | –
33 | CCc1cccc(CC)c1N(COC)C(=O)CCl | inactive | –
34 | O=Cc1ccco1 | inactive | –
35 | CCCCCCCCCCCOC(=O)c1ccccc1C(=O)OCCCCCCCCCCC | inactive | –
36 | Cc1ccc(N)c(N)c1 | inactive | –
37 | CC(C)(OOC(C)(C)c1ccccc1)c1ccccc1 | inactive | –
38 | O=S(=O)(Oc1ccc(Cl)cc1)c1ccc(Cl)cc1 | inactive | –
39 | N#Cc1cc(Br)c(O)c(Br)c1 | inactive | –
40 | CC(C)NC(C)C | inactive | –
